Assay results taken from the supplement of paper PMC6555819.

Key:
Test in all cases: PBM binding z-score (relative to random genomic background probes); higher = stronger binding; sequences stand for … in GC…GCGATTGACAGCGTAGAATGAAGG
[1] = system: PPARg:RXRa DBDmut IVT, anti-RXR (DBD mutation: RXRa K156A/R161A, NR concentration 270 nM, RXRa partner concentration 90 nM)
Procedure, shortened: (§1)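 Scanned fluorescence from custom Agilent 4×180K protein-binding microarrays was regression-normalized. Binding z-scores use random background probes as reference. Ligand-free nuclear receptor dimers were incubated on the arrays for 1 h and detected with antibodies against each partner (one per run).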

[2] = system: PPARg:RXRa IVT, anti-PPARg (NR concentration 270 nM, RXRa partner concentration 90 nM)
Procedure, shortened: as §1

[3] = system: PPARg DBDmut:RXRa IVT, anti-PPARg (DBD mutation: PPARg1 K132A/R137A, NR concentration 270 nM, RXRa partner concentration 90 nM)
Procedure, shortened: as §1

[4] = system: PPARg DBDmut IVT, anti-PPARg (DBD mutation: PPARg1 K132A/R137A, NR concentration 270 nM)
Procedure, shortened: as §1

[5] = system: PPARg homodimer (NR concentration 180 nM)
Procedure, shortened: as §1

[6] = system: PXR:RXRa (NR concentration 270 nM, RXRa partner concentration 90 nM)
Procedure, shortened: as §1

[7] = system: PXR homodimer (NR concentration 270 nM)
Procedure, shortened: as §1

[8] = system: RARa:RXR (NR concentration 270 nM, RXRa partner concentration 90 nM)
Procedure, shortened: as §1

[9] = system: RARa homodimer (NR concentration 270 nM)
Procedure, shortened: as §1

[10] = system: RARb:RXRa (NR concentration 270 nM, RXRa partner concentration 90 nM)
Procedure, shortened: as §1

| Sequence | PBM binding z-score [1] | PBM binding z-score [2] | PBM binding z-score [3] | PBM binding z-score [4] | PBM binding z-score [5] | PBM binding z-score [6] | PBM binding z-score [7] | PBM binding z-score [8] | PBM binding z-score [9] | PBM binding z-score [10] |
| --- | --- | --- | --- | --- | --- | --- | --- | --- | --- | --- |
| CCCACTGGGCCAAGGTCATTGATCAGTCAAAGCA | 2.96 | 4.5 | -0.866 | -1.7 | 1.75 | 3.5 | 1.12 | 3.45 | -0.0237 | 3.08 |
| CCTGCTAGGTCCTGGTCAGCTAATCTACAGTATG | 0.239 | -0.294 | -1.02 | -0.479 | -0.652 | -0.461 | -0.864 | -0.0873 | -0.971 | 0.56 |
| ATCTCTAGGTAAAGATACTTCAGTGAATGCAAAT | 1.8 | 1.32 | 1.1 | 1.13 | 0.534 | 0.635 | 0.252 | 0.522 | 0.591 | -0.033 |
| TCTATTAGTTGATAAGGGCAACCGAAACAGCGGA | 1.65 | 0.714 | 0.803 | 1.07 | 0.853 | 0.671 | 0.649 | 0.881 | 0.996 | 1.6 |
| CGAACGAGGGCATGAGTTGACAGCAAATGCCGAT | 2.75 | 2.11 | -0.484 | -0.439 | 0.454 | 0.679 | 0.0292 | 0.954 | -0.609 | 2.21 |
| AGAATGAGGTTACCAAACATCAGGGAAACGCTTG | 4 | 3.04 | 1.44 | 0.505 | 0.76 | 0.954 | -0.13 | 1.59 | -0.309 | 1.82 |
| CCGACTCGGGCAAAGGTTACCATACTCAGTACGA | 1.5 | 4.06 | -0.108 | -0.188 | 2.32 | 2.01 | -0.0786 | 3.12 | 0.537 | 2.04 |
| TCTTATAGATCAAAGGTTAAGAAAGCCGAAGCCT | 2.07 | 3.14 | 0.659 | 0.755 | 2.4 | 2.41 | 0.154 | 3.82 | 0.262 | 2.06 |
| TCTCGGAGGACACCAAGGTCAGAGCTTTCCAGAG | 1.32 | 1.11 | -0.509 | -0.885 | 1.73 | 2.54 | 2.65 | 2.17 | -0.289 | 3.27 |
| ATCTCTCGGTAACCAAGTTCAGTGAATGCCGAAC | -0.264 | 0.594 | 0.5 | 0.409 | 0.702 | 1.85 | 1.8 | 0.427 | 0.774 | 0.997 |
| GCGACTGGGGCGAAGCAGGTTACCATAAGGTTGG | 0.93 | 0.737 | -1.9 | -1.09 | -0.411 | -0.249 | -0.709 | -0.0547 | -0.898 | 0.235 |
| AATACAGGGTCATCGTAGGCCAGAGGACGCACAG | 2.45 | 4.1 | 1.52 | 0.83 | 2 | 4.85 | 0.696 | 4.98 | 0.699 | 4.41 |
| CTCGAAAGGTCGTGCTCAGGTGAGTATACCAAAC | 0.806 | 1.92 | 0.159 | 0.522 | 2.26 | 3.47 | -0.155 | 4.39 | 0.399 | 3.9 |
| ATCGAAAGGTAGTGAGGTGAGTATACAGAAAGGC | -0.75 | 0.597 | 0.685 | 1.02 | -0.358 | -0.273 | 0.226 | -0.126 | 0.18 | 0.322 |
| TCTTGTAGATCGGCAGGTTAAGAAAGCTGGCCAA | 1.25 | 0.377 | -0.018 | -0.268 | 0.0916 | 0.349 | -0.293 | 0.55 | -0.734 | 0.257 |
| TCTGCTAGGTCGGTTGGTCAGCTAACGAGCTGCC | 0.68 | 0.822 | -0.109 | -0.00426 | -1.51 | -0.617 | -0.886 | -0.528 | -1.53 | 0.845 |
| CCTATTGGGCCAAAGGTCATTGATTCCAATGCTC | 4.3 | 6.28 | -0.0108 | 0.0368 | 4.43 | 5.28 | 2.34 | 6.32 | 1.8 | 4.42 |
| TCTTCTAGGTCAGTTGGTCAGCTAACGAGCTGCC | 6.39 | 6.42 | 3.22 | 3.33 | 2.21 | 1.3 | 0.447 | 1.58 | 1.05 | 3.79 |
| ATCGAAAGGGCGAGGTGAGTATAGAGAAAGGGAA | -0.0167 | 0.793 | 0.764 | 0.945 | 0.793 | 0.415 | 0.345 | 0.69 | 0.319 | 2.09 |
| GGAACGAGGGGAAAGTTGATAGCATCTGTCGACG | 1.59 | 1.99 | 0.258 | -1.07 | 0.339 | -0.114 | -0.142 | -0.0298 | 0.277 | 0.213 |
| TCTATTAGTTGAAGGTCAACCGACGAGTCCGTTT | 2.82 | 2.45 | 1.21 | 0.836 | 3.86 | 4.22 | 2.78 | 4.4 | 3.23 | 4.02 |
| ACTATTAGCTGAGACGAGGGCAACCGATAGGTTG | -0.032 | 0.377 | -0.216 | -0.0358 | -0.21 | 0.33 | 0.536 | 0.226 | 0.488 | 0.935 |
| AGAACGAGGGCAATGAGTTGATAACACGGGTGGC | 2.99 | 2.45 | -0.222 | 0.293 | -0.128 | 1.53 | 4.8 | 0.19 | -0.633 | 2.05 |
